For some of these results: Potency and affinity values are given separately. Calls of active or inactive are those of the source. Unless noted, how the calls were made is not given here.
Tests used:
[1] = antimalarial activity against Dd2 strain (AID 2302;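 active means growth inhibition above 50% at the single 2 µM test dose, taken to imply half-maximal potency below 2 µM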;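 further: 0% = DMSO untreated growth and 100% = chloroquine plus artemisinin killed control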); settings: P. falciparum Dd2 in RBCs, LDH growth readout, 72 h; at 2 µM; active compounds read high
[2] = HepG2 cytotoxicity, primary screen, cytotoxicity control for P. falciparum antimalarial project, cell-based, ATP luminescence (AID 2303;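 active means inhibition above 50%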;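 further: 0% = DMSO wells and 100% = digitonin-killed cells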); settings: HepG2 viability, 24-48 h, at 10 µM, active compounds read high
[3] = target: L-lactate dehydrogenase (Plasmodium falciparum (isolate CDC / Honduras)) (UniProt Q27743); assay: PfLDH activity inhibition – cell lysate, 3D7 strain, counter-screen for P. falciparum growth inhibition project (AID 2304);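 further: 0% = vehicle and 100% = reference inhibitor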; settings: P. falciparum 3D7 crude extract, LDH APAD/NBT absorbance; at 2 µM; active compounds read high
Sequence of L-lactate dehydrogenase (Plasmodium falciparum (isolate CDC / Honduras)) (Q27743 whole entry, looked up): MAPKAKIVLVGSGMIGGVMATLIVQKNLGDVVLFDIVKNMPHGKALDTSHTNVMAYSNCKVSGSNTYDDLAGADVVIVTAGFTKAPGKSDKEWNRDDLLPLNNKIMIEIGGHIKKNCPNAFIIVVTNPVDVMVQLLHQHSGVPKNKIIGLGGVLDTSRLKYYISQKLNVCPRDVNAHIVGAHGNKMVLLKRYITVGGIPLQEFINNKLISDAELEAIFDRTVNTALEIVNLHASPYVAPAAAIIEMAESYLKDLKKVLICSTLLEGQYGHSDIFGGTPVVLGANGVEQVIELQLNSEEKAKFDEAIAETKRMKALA

[4] = inhibition of 3D7 malaria parasite growth – strain 3D7 (AID 2306);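 further: 0% = DMSO wells and 100% = chloroquine plus artemisinin control wells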; settings: P. falciparum 3D7 erythrocytic growth, LDH absorbance, 72 h; at 2 µM; active compounds read high
[5] = target: Calcium-dependent protein kinase 1 (Plasmodium falciparum (isolate 3D7)) (UniProt P62344); assay: PfCDPK1 kinase inhibitors, biochemical, TCAMS library (AID 1159585; cut-off not given, nearly all actives have IC50 up to about 0.98 µM;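 further: inhibitors leave more ATP so luminescence rises with inhibition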); settings: recombinant PfCDPK1, Kinase-Glo ATP depletion luminescence
Sequence of Calcium-dependent protein kinase 1 (Plasmodium falciparum (isolate 3D7)) (P62344 whole entry, looked up): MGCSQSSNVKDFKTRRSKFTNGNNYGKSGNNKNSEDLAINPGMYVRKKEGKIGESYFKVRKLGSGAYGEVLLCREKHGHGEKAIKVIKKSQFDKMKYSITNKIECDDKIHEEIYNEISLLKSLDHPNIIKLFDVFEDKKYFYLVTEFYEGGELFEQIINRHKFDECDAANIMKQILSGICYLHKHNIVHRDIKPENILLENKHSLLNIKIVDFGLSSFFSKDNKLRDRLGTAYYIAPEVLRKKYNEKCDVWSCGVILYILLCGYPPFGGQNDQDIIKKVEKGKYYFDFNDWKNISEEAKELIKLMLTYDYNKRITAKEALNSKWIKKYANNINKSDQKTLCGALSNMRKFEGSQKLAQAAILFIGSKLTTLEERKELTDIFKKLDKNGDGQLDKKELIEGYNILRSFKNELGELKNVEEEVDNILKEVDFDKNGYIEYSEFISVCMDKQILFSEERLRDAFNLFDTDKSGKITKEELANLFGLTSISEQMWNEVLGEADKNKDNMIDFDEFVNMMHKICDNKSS

[6] = target: Plasmodium falciparum protein kinase 6 (PK6, PF3D7_1337100) (UniProt Q8IDW1); assay: PfPK6 kinase inhibitors, biochemical, TCAMS library (AID 1159586); settings: recombinant PfPK6, Kinase-Glo ATP depletion luminescence
Sequence of Plasmodium falciparum protein kinase 6 (PK6, PF3D7_1337100) (Q8IDW1 1-305): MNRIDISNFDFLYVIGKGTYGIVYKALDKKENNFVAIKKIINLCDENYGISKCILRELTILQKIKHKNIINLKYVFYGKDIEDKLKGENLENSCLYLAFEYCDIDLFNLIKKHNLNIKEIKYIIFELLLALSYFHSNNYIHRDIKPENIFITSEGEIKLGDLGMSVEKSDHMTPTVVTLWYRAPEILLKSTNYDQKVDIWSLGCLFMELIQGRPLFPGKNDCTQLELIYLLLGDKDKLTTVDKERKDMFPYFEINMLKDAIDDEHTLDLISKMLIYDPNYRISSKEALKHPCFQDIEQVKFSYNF

[7] = target: Protein kinase 7 (PK7), Plasmodium falciparum 3D7 (PF3D7_0213400) (UniProt Q7YTF7); assay: inhibition of Plasmodium PK7 catalytic activity – biochemical, TCAMS antimalarial set, Kinase-Glo luminescence (AID 1159587); settings: recombinant PfPK7, Kinase-Glo ATP depletion luminescence
Sequence of Protein kinase 7 (PK7), Plasmodium falciparum 3D7 (PF3D7_0213400) (Q7YTF7 1-343): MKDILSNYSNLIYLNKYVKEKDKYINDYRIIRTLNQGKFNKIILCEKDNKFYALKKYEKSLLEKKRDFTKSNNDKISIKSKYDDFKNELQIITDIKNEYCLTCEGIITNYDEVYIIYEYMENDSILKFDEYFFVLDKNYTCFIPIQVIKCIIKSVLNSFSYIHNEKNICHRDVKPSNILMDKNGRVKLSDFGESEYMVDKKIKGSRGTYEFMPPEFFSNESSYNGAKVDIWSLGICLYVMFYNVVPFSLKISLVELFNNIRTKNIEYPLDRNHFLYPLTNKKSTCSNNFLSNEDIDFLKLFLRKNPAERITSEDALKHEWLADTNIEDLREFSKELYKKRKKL

[8] = target: Calcium-dependent protein kinase 4 (Plasmodium falciparum (isolate 3D7)) (UniProt Q8IBS5); assay: PfCDPK4 kinase inhibitors, biochemical, TCAMS library (AID 1159588; cut-off not given, nearly all actives have IC50 up to about 0.91 µM); settings: recombinant PfCDPK4, Kinase-Glo ATP depletion luminescence
Sequence of Calcium-dependent protein kinase 4 (Plasmodium falciparum (isolate 3D7)) (Q8IBS5 whole entry, looked up): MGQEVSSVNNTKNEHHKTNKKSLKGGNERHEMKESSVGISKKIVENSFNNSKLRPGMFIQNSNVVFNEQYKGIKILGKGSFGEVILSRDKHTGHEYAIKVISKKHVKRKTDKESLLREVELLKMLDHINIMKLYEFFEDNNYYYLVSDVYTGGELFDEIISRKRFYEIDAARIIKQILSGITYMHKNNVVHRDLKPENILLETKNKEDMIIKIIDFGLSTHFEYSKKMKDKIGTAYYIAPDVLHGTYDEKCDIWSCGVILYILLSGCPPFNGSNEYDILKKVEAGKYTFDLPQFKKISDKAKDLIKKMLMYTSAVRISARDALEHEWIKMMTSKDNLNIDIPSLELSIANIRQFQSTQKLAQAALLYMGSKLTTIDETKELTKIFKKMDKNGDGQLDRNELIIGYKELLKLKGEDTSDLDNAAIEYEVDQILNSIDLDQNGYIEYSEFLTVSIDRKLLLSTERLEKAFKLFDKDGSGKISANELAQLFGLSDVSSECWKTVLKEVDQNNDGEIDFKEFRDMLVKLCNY

O=c1ccc(-c2nc3cc(Cl)c(Cl)cc3n2Cc2ccc(Cl)cc2Cl)c[nH]1
active: growth inhibition [1] 67% | growth inhibition [4] 88%
inactive: inhibition [2] -8% | inhibition [3] -8% | outcome [5] | outcome [6] | outcome [7] | outcome [8]

COc1ccc2nccc([C@@H](O)CN3CCC(NCc4ccc5c(c4)NC(=O)CO5)CC3)c2c1
active: growth inhibition [4] 99%
inactive: growth inhibition [1] 6% | inhibition [2] 1% | inhibition [3] 5% | outcome [5] | outcome [6] | outcome [7] | outcome [8]

COc1ccc(CNCc2cccc(-c3cccc(-c4nc5c(C)cccc5[nH]4)c3)c2)cc1
active: growth inhibition [1] 60% | growth inhibition [4] 102%
inactive: inhibition [2] 31% | inhibition [3] -4% | outcome [5] | outcome [6] | outcome [7] | outcome [8]

N#Cc1cccc(COC(=O)C2=C(COc3ccccc3Cl)NC(=O)NC2c2c[nH]c3cnccc23)c1 (stereo not given)
active: growth inhibition [4] 99%
inactive: growth inhibition [1] -3% | inhibition [2] 0% | inhibition [3] -1% | outcome [5] | outcome [6] | outcome [7] | outcome [8]

COc1ccc(Nc2ccnc3cc(Cl)ccc23)cc1OC
inactive: inhibition [2] 36% | inhibition [3] 3% | outcome [5] | outcome [6] | outcome [7] | outcome [8]
active: growth inhibition [1] 91% | growth inhibition [4] 104%

CS(=O)(=O)Nc1cccc(-c2cnc3[nH]cc(-c4ccc(CCC(=O)O)cc4)c3c2)c1
inactive: inhibition [2] 7% | inhibition [3] 2% | outcome [5] | outcome [6] | outcome [7] | outcome [8]
active: growth inhibition [1] 78% | growth inhibition [4] 98%

CCn1cc2c3c(cc(C(=O)N[C@@H](Cc4ccccc4)[C@H](O)CNC4CCOCC4)cc31)N(C)S(=O)(=O)CC2
inactive: inhibition [2] -10% | inhibition [3] 0% | outcome [5] | outcome [6] | outcome [7] | outcome [8]
active: growth inhibition [1] 98% | growth inhibition [4] 98%

Cn1nc(-c2ccc(NC(=O)Nc3cc(C(F)(F)F)ccc3F)c(F)c2)c2cnc(NCCCn3ccnc3)nc21
active: growth inhibition [1] 97% | growth inhibition [4] 100%
inactive: inhibition [2] 45% | inhibition [3] 0% | outcome [5] | outcome [6] | outcome [7] | outcome [8]

COc1ccc(C(=O)NC2CCN(c3ccnc4cc(Cl)ccc34)C2)cc1 (stereo not given)
active: growth inhibition [1] 100% | growth inhibition [4] 100%
inactive: inhibition [2] 31% | inhibition [3] 2% | outcome [5] | outcome [6] | outcome [7] | outcome [8]

Cc1cc(OCCN2CCCCC2)ccc1NC(=O)c1cccc2c(=O)n(Cc3ccc(Cl)cc3)cnc12
inactive: inhibition [3] 0% | outcome [5] | outcome [6] | outcome [7] | outcome [8]
active: growth inhibition [1] 56% | inhibition [2] 100% | growth inhibition [4] 88%

CCCCc1cc(NCc2ccncc2)nc(Nc2ccccc2)n1
inactive: growth inhibition [1] 4% | inhibition [2] -5% | inhibition [3] -3% | outcome [5] | outcome [6] | outcome [7] | outcome [8]
active: growth inhibition [4] 96%

COc1cccc(C(=O)NCc2n[nH]c(=S)n2-c2ccc(Cl)c(Cl)c2)c1
active: growth inhibition [1] 100% | growth inhibition [4] 102%
inactive: inhibition [2] -1% | inhibition [3] 5% | outcome [5] | outcome [6] | outcome [7] | outcome [8]

COc1ccccc1C1CCN(C2CCC(NC(=O)/C=C/c3ccc(OC(F)(F)F)cc3)CC2)CC1 (stereo not given)
inactive: growth inhibition [1] 11% | inhibition [3] -3% | outcome [5] | outcome [6] | outcome [7] | outcome [8]
active: inhibition [2] 65% | growth inhibition [4] 82%

Cc1ccc2nc(C)cc(NN=Cc3ccccc3[N+](=O)[O-])c2c1
inactive: inhibition [2] 5% | inhibition [3] -1% | outcome [5] | outcome [6] | outcome [7] | outcome [8]
active: growth inhibition [1] 100% | growth inhibition [4] 102%

CCOc1cc(C)ccc1C1CCN(CCCCNC(=O)c2ccc(-c3ccc(C(F)(F)F)cn3)cc2)CC1
active: inhibition [2] 55% | growth inhibition [4] 99%
inactive: growth inhibition [1] 45% | inhibition [3] 5% | outcome [5] | outcome [6] | outcome [7] | outcome [8]

O=C(Nc1cccc(CN2CCCN(Cc3cccnc3)CC2)c1)c1cc2ccccc2s1
inactive: growth inhibition [1] 28% | inhibition [2] 15% | inhibition [3] 1% | outcome [5] | outcome [6] | outcome [7] | outcome [8]
active: growth inhibition [4] 92%

N#Cc1ccc(-n2cc(C(=O)Nc3ccc4c(c3)CCN(C3CCC3)CC4)c(C(F)(F)F)n2)cc1
inactive: inhibition [2] 37% | inhibition [3] -2% | outcome [5] | outcome [6] | outcome [7] | outcome [8]
active: growth inhibition [1] 99% | growth inhibition [4] 102%

O=C(/C=C/c1ccc(F)cc1)NC1CCC(CCN2CCCN(c3ccc(C(F)(F)F)cn3)CC2)CC1 (stereo not given)
active: growth inhibition [4] 97%
inactive: growth inhibition [1] 13% | inhibition [2] 29% | inhibition [3] -1% | outcome [5] | outcome [6] | outcome [7] | outcome [8]

Cc1ccc([N+](=O)[O-])cc1NC(=O)N(CC(O)c1ccccc1)C1CCCCC1 (stereo not given)
active: growth inhibition [1] 98% | growth inhibition [4] 100%
inactive: inhibition [2] 11% | inhibition [3] 6% | outcome [5] | outcome [6] | outcome [7] | outcome [8]

COc1cccc(NC(=O)NCCNc2ccnc(Nc3ccc(F)cc3)n2)c1
inactive: growth inhibition [1] 1% | inhibition [2] 18% | inhibition [3] 4% | outcome [5] | outcome [6] | outcome [7] | outcome [8]
active: growth inhibition [4] 94%
